The record followed here is PubChem BioAssay (Tox21).

Inconclusive results are not listed. Entries that show only a call come without a potency. A number with no mark means an inactive call. Active and inactive are the calls of the source. Calls come from the whole dose curve.
Potency is the fitted concentration of half-maximal effect.

D(2) dopamine receptor (Homo sapiens), sequence (P14416 whole entry, looked up): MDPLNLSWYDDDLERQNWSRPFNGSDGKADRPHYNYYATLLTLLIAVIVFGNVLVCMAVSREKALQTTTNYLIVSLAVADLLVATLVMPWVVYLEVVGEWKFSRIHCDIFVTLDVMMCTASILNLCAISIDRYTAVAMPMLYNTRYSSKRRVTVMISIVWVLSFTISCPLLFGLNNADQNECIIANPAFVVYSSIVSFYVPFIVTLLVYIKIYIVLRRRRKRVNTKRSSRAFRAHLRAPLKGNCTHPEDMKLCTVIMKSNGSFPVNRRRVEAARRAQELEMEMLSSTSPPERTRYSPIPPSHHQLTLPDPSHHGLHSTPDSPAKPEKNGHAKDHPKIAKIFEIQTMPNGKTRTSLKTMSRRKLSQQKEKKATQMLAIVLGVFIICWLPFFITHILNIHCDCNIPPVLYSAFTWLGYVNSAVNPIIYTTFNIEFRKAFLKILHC

This test has as its target D(2) dopamine receptor (Homo sapiens) (UniProt P14416). The experiment in a line: Dopamine D2 receptor (DRD2) small molecule agonists, cell-based qHTS assay (AID 1963594). Note: nearly all actives have a fitted effect of over 35% in size. Particulars: HEK293-DRD2 cAMP HTRF, agonist mode, 30 min; series mostly up to 92.4 µM. The source says: National Center for Advancing Translational Sciences [NCATS]
Division of Preclinical Innovation [DPI]
U.S. Environmental Protection Agency [EPA]
National Institutes of Environmental Health Sciences [NIEHS]
National Toxicology Program [NTP]
U.S. Food and Drug Administration [FDA]
DRD2 is the D2 subtype of the dopamine receptor, which is coupled to Gi subtype of G protein-coupled receptor. This G protein-coupled receptor inhibits adenylyl cyclase activity. The DRD2-HEK293 cell line stably expressing D2 dopamine receptor can be used for screening agonists and antagonists of interactions between D2 and its ligands. The Hek293-DRD2 cAMP assay is based on HTRF technology. It measures changes of cAMP accumulation in response to Gi coupled GPCR activation or inhibition.
Tox21 Assay Protocol Summary:
DRD2-Hek293 cells were dispensed at 600 cells/3uL/well in 1536-well white plates using a Multidrop Dispenser. After the assay plates were incubated at a 37 C/5% CO2 incubator for 24 h, 1 uL of Ro20-1724 at final concentration of 0.1 mM was transferred to the assay plate by a Flying Reagent Dispenser. Following Ro20-1724 addition, 23 nL of compound dissolved in DMSO, positive controls or DMSO only was added to the assay plates via Wako pintool station. The assay plates were incubated at room temperature for 10 min. Next, 1 uL of NKH477 at 200nM was added into the plates. After the assay plates were incubated at room temperature for an additional 30 min, 2.5 ul/well of cAMP-d2 and 2.5 ul/well of anti-cAMP-cryptate were added respectively into the assay plates using a Flying Reagent Dispenser. The plates were incubated at room temperature for 1 h. The fluorescence intensity in the plates was measured at 340 nm excitation and 665 & 620 nm emission by an Envision plate reader.
As for `CCCNC(C)C(=O)Nc1ccccc1C` (stereo not given), the Potency is 14.4 µM (active). Consider `Cc1ccnc2ccccc12`, for which the Potency entry was “inactive”. Regarding `Cc1nccn1CC1CCc2c(c3ccccc3n2C)C1=O` (stereo not given), the Potency result was “inactive”. On the same count and under the same terms, the value for `O=Cc1c(Cl)cccc1Cl` was “inactive”; that for `CC1(C)C(=O)C(C)(C)C1=O` was “inactive”; that for `CC1(C)C(=O)N(CO)C(=O)N1CO` was “inactive”. With `CCCCC(CC)COC(=O)COc1ccc(Cl)cc1Cl` (stereo not given), the Potency result was “inactive”.

For `CC(C)C(=O)Nc1cccc(C(F)(F)F)c1`, the Potency entry is “inactive”. Regarding `CCCCOC(=O)C(C)CC` (stereo not given), the Potency entry was “inactive”.

Consider `CC(C)=CC1CC(C)CCO1` (stereo not given), for which the Potency entry was “inactive”. `COc1ccc(OC)c(OC)c1`: the Potency result is “inactive”. On to `CC1(C)S[C@@H]2[C@H](N=CN3CCCCCC3)C(=O)N2[C@H]1C(=O)O`, for which the Potency entry was “inactive”.

Regarding `O=C(CCBr)N1CCN(C(=O)CCBr)CC1`, the Potency entry is “inactive”. Take `O[C@@H](COc1cccc2ncccc12)CN1CCN(C2c3ccccc3[C@@H]3[C@H](c4ccccc42)C3(F)F)CC1` (stereo not given in full): the Potency entry is “inactive”. On the same count and under the same terms, the result for `C=COC(=O)C(C)(CC)CCC(C)C` (stereo not given) reads “inactive”. As to `CCCCCOC(=O)CCCC`, the Potency entry was “inactive”.

Consider `C[N+]1(C)CCC(=C(c2ccccc2)c2ccccc2)CC1`, for which the Potency entry is “inactive”. On the same count and under the same terms, the result for `COc1cc(OC)cc(OC)c1` reads “inactive”. Turning to `COc1cc(N)c(Cl)cc1C(=O)NC1CCN(CCCOc2ccc(F)cc2)CC1OC` (stereo not given), the Potency entry is “inactive”. On the same count and under the same terms, the value for `C=CC1CO1` (stereo not given) was “inactive”.

As for `CCC(=O)CC(C)CC` (stereo not given), the activation was -3.53% [at 0.349 µM]. Take `C/C=C(/C(=C/C)c1ccc(O)cc1)c1ccc(O)cc1`: the Potency result was “inactive”. For `CCCC[P+](C)(CCCC)CCCC`, the Potency entry is “inactive”. As for `C1OCOCO1`, the Potency result is “inactive”. Same read-out and setting: the result for `COc1cc(C(=O)NS(=O)(=O)c2ccccc2C)ccc1Cc1cn(C)c2ccc(NC(=O)OC3CCCC3)cc12` reads “inactive”; that for `Cc1ccc(=O)n(-c2ccccc2)c1`, “inactive”.

Regarding `CC(=O)Nc1ccc(S(=O)(=O)Nc2cc(C)on2)cc1`, the Potency result was “inactive”.

For `Clc1ccc(C(Cn2ccnc2)OCc2c(Cl)cccc2Cl)c(Cl)c1` (stereo not given), the Potency entry was “inactive”. Same read-out and setting: the value for `CCC(CO)(CO)[N+](=O)[O-]` was “inactive”; that for `CC(C)(C)C1CCC(=O)CC1` was “inactive”. Still for that read-out and setting: the result for `CC(C)(C)C1(CCc2ccc(Cl)cc2)CO1` (stereo not given) reads “inactive”; that for `O=C(CCCCCCCCc1cccnc1)N1CCC(C=C(c2ccccc2)c2ccccc2)CC1`, “inactive”. Turning to `O=c1[nH]sc2cc(Cl)ccc12`, the Potency entry was “inactive”. Still for that read-out and setting: the result for `COc1cc2c3cc1Oc1cc(ccc1O)C[C@@H]1c4c(cc(OC)c(O)c4Oc4ccc(cc4)C[C@@H]3N(C)CC2)CC[N+]1(C)C` reads “inactive”.

In the case of `C=C[Si](C)(C)Cl`, the activation is 0.612% [at 8.39 µM].

With `CCN(CC)C(C)=O`, the Potency entry is “inactive”. Turning to `CCCCOCC(C)O` (stereo not given), the Potency entry was “inactive”. In the case of `CC(C)(C)OC(=O)N1C[C@@H](F)C[C@H]1C(=O)O`, the Potency entry was “inactive”. On the same count and under the same terms, the result for `CCCC1CCCC(=O)O1` (stereo not given) reads “inactive”.

On to `O=C(O)c1cccc(N(Cc2cccnc2)c2ccc(OC(F)F)c(OC(F)F)c2)c1`, for which the Potency result was “inactive”.
